According to PubChem BioAssay (NCATS):
Results filed as inconclusive are left out. The source made the active and inactive calls. Unless noted, calls follow the shape of the dose curve; as a rule, active = well fitted curve in the direction sought with a large enough effect; inconclusive = small, poorly fitted or top-dose-only effect, or another doubt; inactive = no such curve, though single readings can be large; an effect the other way counts as inactive or inconclusive.

How the values were obtained:
[1] = AP1 Signaling Pathway (AID 357; active = well fitted curve in either direction with a large enough effect, not every such curve was filed as active;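 also: ME-180 reporter cells stimulated with EGF at its EC50 level; % is scaled to controls: 0 for no effect and ±100 for the full control effect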); conditions: ME-180 AP-1-bla reporter, EGF-induced, beta-lactamase ratio, 5 h; at 7.69 µM (top of the series) unless noted
Outline: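 Cells are seeded overnight, exposed to compound titrations and an EC50 level of EGF for 5 hours at 37 °C, then loaded with CCF4 dye for 2.5 hours. Beta-lactamase activity under the AP-1 element is read as a blue/green ratio.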

[2] = biological target: Cytochrome P450 1A2 (Homo sapiens) (UniProt P05177); experiment: p450-cyp1a2 (AID 410; calls by dose curve; also: potency is read from the fitted curve at half-maximal effect;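 as to activity change, negative = inhibition: -100% = full effect of reference inhibitor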)
Sequence of Cytochrome P450 1A2 (Homo sapiens) (P05177 whole entry, looked up): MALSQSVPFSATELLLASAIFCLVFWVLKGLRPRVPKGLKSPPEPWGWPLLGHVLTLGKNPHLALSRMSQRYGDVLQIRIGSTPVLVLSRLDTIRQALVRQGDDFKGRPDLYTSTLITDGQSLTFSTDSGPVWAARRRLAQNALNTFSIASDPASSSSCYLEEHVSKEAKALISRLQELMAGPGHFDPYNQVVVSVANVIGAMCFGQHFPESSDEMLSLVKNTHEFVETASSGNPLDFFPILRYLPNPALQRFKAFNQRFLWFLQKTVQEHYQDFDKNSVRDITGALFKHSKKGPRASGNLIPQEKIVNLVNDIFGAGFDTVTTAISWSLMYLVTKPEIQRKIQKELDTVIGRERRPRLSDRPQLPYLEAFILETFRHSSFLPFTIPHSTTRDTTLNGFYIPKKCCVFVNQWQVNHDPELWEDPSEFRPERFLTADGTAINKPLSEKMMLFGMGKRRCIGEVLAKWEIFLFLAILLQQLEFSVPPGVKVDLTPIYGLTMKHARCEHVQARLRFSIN
Outline: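 Luminescent readout of luciferin formed from Luciferin-ME by human CYP1A2; data normalized against complete inhibition by 57 uM furafylline. Enzyme 20nM, substrate 100uM at Km, 100mM KPO4 buffer, 60 min reaction at room temperature.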

[3] = NFAT Signaling Pathway (AID 444; active = well fitted curve in either direction with a large enough effect, not every such curve was filed as active;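 also: carbachol stimulus at about its EC50 of 1 µM final; % is scaled to controls: 0 for no effect and ±100 for the full control effect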); conditions: Jurkat NFAT-bla M1, carbachol, beta-lactamase ratio, 5 h; at 7.69 µM (top of the series) unless noted
Outline: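 Read-out: CCF4 FRET ratio (460 nm/530 nm) after 1 h RT dye loading, used for %activity and AC50 from titration series. Cells: Jurkat NFAT-β-lactamase/M1 line, treated with compound plus 1 uM carbachol for 5 h, 37 °C.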

[4] = Stat Signaling Pathway (AID 446; active = well fitted curve in either direction with a large enough effect, not every such curve was filed as active;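 also: ME-180 cervical cancer cells given 40 pM IL-6 alongside compound; SIE-controlled beta-lactamase reporter measured as 460/530 nm FRET emission ratio; % is scaled to controls: 0 for no effect and ±100 for the full control effect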); conditions: ME-180 SIE beta-lactamase reporter, IL-6 stimulated, 5 h; at 7.69 µM (top of the series) unless noted
Outline: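 ME-180 cells carrying a SIE-driven beta-lactamase reporter are stimulated with 40 pM IL-6 for 5 h at 37C in the presence of compound. The 460/530 nm FRET substrate ratio is read after 2.5 h at RT. Data are normalised to 300 pM IL-6 and to 125 nM JAK inhibitor controls.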

[5] = biological target: Glucocorticoid receptor (Homo sapiens) (UniProt P04150); experiment: GR-GFP Redistribution (AID 450;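 active = compounds whose dose series gives a full or clear partial fitted curve of increased nuclear translocation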; also: potency is read from the fitted curve at half-maximal effect); conditions: U2OS GR-GFP nuclear translocation, laser cytometry, 2 h
Sequence of Glucocorticoid receptor (Homo sapiens) (P04150 whole entry, looked up, the tested form may be a part): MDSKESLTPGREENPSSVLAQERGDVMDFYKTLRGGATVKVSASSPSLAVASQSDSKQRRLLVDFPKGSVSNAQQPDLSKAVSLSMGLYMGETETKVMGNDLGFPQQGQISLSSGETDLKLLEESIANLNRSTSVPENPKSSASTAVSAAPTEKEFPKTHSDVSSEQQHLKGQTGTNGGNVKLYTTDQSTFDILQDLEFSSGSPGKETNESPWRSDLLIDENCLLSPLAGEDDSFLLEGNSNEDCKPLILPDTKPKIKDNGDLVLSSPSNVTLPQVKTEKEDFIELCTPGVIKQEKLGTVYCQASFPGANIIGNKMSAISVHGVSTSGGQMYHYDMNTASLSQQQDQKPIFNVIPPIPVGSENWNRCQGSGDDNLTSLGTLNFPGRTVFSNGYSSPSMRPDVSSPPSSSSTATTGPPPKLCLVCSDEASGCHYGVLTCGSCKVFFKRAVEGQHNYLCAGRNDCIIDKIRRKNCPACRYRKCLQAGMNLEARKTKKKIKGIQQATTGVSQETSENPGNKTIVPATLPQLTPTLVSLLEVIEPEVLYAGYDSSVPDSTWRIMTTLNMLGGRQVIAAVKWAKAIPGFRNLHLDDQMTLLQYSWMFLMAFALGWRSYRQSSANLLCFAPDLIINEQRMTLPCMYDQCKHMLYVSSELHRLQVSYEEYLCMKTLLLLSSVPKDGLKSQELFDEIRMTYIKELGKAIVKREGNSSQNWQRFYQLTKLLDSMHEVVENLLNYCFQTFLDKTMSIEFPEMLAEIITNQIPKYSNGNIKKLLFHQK

[6] = biological target: Glucocorticoid receptor (Homo sapiens) (UniProt P04150); experiment: GR-EFC Redistribution (AID 451; calls by dose curve; also: potency is read from the fitted curve at half-maximal effect); conditions: CHO-K1 GR-EFC translocation, beta-gal luminescence, 2 h
Outline: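 Translocation of GR-ED fusion to nuclear EA restores b-gal, read by luminescence after 1 h room-temperature detection. Engineered CHO-K1 biosensor cells, 1,000/well, exposed 2 h at 37 C to titrations up to 46 uM final.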

[7] = biological target: 3',5'-cyclic-AMP phosphodiesterase 4B (Homo sapiens) (UniProt Q07343); experiment: qHTS Assay for Inhibitors of PDE-IV (AID 607; active = well fitted activation curve with a large enough effect in the main read-out, with a control signal flat, not every such curve was filed as active; also: potency is read from the fitted curve at half-maximal effect)
Sequence of 3',5'-cyclic-AMP phosphodiesterase 4B (Homo sapiens) (Q07343 whole entry, looked up): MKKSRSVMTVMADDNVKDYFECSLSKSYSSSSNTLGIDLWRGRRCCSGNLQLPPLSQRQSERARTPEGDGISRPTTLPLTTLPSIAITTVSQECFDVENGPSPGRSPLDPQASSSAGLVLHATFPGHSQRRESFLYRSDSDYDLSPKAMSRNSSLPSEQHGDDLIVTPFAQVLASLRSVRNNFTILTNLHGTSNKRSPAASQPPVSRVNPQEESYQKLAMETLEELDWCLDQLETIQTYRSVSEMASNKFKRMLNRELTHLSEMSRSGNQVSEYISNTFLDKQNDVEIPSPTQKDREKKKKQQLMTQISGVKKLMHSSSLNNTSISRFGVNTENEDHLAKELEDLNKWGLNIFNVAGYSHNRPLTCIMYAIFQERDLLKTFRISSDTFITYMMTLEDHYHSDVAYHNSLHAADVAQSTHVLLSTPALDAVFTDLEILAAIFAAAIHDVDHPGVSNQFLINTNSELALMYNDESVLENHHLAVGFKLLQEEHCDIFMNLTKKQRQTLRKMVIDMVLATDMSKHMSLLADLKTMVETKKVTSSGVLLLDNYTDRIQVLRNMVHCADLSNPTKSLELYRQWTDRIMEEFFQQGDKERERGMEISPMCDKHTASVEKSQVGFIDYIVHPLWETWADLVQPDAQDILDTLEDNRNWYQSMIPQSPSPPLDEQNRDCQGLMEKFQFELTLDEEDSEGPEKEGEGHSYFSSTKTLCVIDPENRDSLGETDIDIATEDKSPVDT
Outline: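 HEK293 ACTOne cells with CNG channel (1000/well), endogenous PDE4; membrane potential dye, compounds up to 22.9 uM final. Fluorescence Ex 535/Em 590; RO 20-1724 (100 uM final) as reference.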

[8] = biological target: Guanine nucleotide-binding protein G(i) subunit alpha-1 (Homo sapiens) (UniProt P63096); experiment: qHTS Assay for Inhibitors of RGS12 GoLoco Motif Activity (Green Fluorophore) (AID 879);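 also: 0% = labeled peptide with Gαi1 and full inhibition = labeled peptide alone without protein; negative values mean loss of peptide binding seen as reduced polarization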
Sequence of Guanine nucleotide-binding protein G(i) subunit alpha-1 (Homo sapiens) (P63096 whole entry, looked up): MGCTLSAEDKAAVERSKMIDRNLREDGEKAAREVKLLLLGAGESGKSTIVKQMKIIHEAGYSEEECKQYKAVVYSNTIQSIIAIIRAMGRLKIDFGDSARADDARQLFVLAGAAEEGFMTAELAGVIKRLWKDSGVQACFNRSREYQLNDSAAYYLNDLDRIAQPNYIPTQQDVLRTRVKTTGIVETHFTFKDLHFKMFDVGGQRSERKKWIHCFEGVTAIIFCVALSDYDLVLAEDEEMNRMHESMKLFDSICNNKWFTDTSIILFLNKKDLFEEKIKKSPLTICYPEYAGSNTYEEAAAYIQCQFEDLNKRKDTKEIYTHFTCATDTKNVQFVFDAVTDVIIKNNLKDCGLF
Outline: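 Fluorescence polarization assay: 50 nM Gαi1 with 10 nM FITC-labeled RGS12 GoLoco peptide in 10 mM Tris pH 7.5, 150 mM NaCl, 0.1 mM GDP, 0.05% NP40, 10 min at room temperature with compound.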

[9] = biological target: Pyruvate kinase PKM (Homo sapiens) (UniProt P14618); experiment: qHTS Assay for Activators of Human Muscle Pyruvate Kinase (AID 954; active = well fitted curve in the direction sought with a large enough effect, not every such curve was filed as active;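 also: 0% = uninhibited enzyme and -100% = no enzyme or full thiadiazolimine inhibition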)
Sequence of Pyruvate kinase PKM (Homo sapiens) (P14618 whole entry, looked up): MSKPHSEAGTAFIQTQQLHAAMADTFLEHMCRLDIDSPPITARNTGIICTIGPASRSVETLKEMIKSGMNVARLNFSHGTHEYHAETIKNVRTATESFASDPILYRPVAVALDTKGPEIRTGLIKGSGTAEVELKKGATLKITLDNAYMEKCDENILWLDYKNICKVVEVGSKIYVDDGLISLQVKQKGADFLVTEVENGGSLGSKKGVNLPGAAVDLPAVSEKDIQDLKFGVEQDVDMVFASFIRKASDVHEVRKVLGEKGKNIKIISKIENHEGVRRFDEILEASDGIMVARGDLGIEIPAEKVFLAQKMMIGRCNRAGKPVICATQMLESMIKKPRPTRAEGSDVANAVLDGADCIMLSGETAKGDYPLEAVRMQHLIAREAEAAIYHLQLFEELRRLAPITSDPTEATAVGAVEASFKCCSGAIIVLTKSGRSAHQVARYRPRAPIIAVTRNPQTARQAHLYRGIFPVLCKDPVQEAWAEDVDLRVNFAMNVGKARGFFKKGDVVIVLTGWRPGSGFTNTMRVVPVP
Outline: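 Purified human PKM2 (0.1 nM) with 0.5 mM PEP (Km) and 0.1 mM ADP in 50 mM imidazole pH 7.2, KCl, MgCl2, 1 h at room temperature; ATP formed read by coupled luciferase luminescence. Normalized to no-enzyme/110 uM thiadiazolimine inhibition; 0.3 nM enzyme column for activation.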

[10] = biological target: Alpha-galactosidase A (Homo sapiens) (UniProt P06280); experiment: Counterscreen for Glucocerebrosidase Inhibitors: qHTS Assay for Human alpha-Galactosidase at pH 4.5 (AID 992); also: 0% is about no effect
Sequence of Alpha-galactosidase A (Homo sapiens) (P06280 whole entry, looked up): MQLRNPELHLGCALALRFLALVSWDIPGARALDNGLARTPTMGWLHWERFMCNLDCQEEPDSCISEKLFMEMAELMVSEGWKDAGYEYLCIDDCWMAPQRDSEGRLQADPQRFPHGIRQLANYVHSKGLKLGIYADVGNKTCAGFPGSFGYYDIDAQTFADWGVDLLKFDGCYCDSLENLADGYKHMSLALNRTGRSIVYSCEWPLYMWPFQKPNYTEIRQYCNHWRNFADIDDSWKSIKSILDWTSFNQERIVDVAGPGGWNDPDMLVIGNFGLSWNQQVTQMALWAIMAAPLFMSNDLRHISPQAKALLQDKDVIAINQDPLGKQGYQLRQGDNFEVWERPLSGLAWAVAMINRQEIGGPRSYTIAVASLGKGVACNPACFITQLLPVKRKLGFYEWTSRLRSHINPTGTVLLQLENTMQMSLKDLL
Outline: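 Human enzyme (2 nM) with 80 uM 4-methylumbelliferyl alpha-D-galactopyranoside in 50 mM citric acid, 0.005% Tween-20, pH 4.5, 20 min at room temperature. Compounds 0.7 nM–77 uM; fluorescence Ex 365/Em 440 after pH 10 stop; AC50 from Hill fits.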

[11] = biological target: alpha-glucosidase (Oryza sativa, rice) (UniProt Q653V4); experiment: Counterscreen for Glucocerebrosidase Inhibitors: qHTS Assay for Rice alpha-Glucosidase at pH 5.0 (AID 997);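 also: 0% = full activity with enzyme and -100% = basal without enzyme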
Outline: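 Rice alpha-glucosidase (4 nM final) with 400 uM 4-methylumbelliferyl-alpha-D-glucopyranoside in citrate buffer pH 5.0, 20 min at room temperature, stopped at pH 10; fluorescence 365/440 nm, compounds 0.7 nM–77 uM, AC50 from Hill fits.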

[12] = biological target: Endonuclease 4 (Escherichia coli (strain K12)) (UniProt P0A6C1); experiment: Counterscreen for APE1 Inhibitors: qHTS Validation Assay for Inhibitors of Endonuclease IV (AID 1708); also: % is scaled to controls: 0 for no effect and ±100 for the full control effect
Outline: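 qHTS concentration-response format; LOPAC1280 tested under APE1-screen conditions. 2 nM enzyme, 15 min compound preincubation at RT, then 50 nM TAMRA/BHQ-2 abasic substrate; kinetic fluorescence read, three reads at 60 s intervals.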

[13] = qHTS for differential inhibitors of proliferation of Plasmodium falciparum line 7G8 (AID 1815);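 also: parasite growth measured after three days of incubation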; also: potency is read from the fitted curve at half-maximal effect;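 as to activity change, negative = inhibition: plate controls were vehicle wells for no effect and reference inhibitor wells for full effect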
[14] = qHTS for differential inhibitors of proliferation of Plasmodium falciparum line HB3 (AID 1886); conditions: Potency: Plasmodium falciparum HB3 proliferation inhibition;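 also: parasites grown with compound for 72 h before SYBR Green readout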; also: potency is read from the fitted curve at half-maximal effect;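 as to activity change, negative = inhibition: plate controls were vehicle for no effect and reference inhibitor for full effect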
[15] = qHTS Assay for Modulators of Human Peripheral Myelin Protein 22 (PMP22) Expression/Activity (AID 1967; active = well fitted curve in the direction sought with a large enough effect in the signal ratio; the % refers to the signal ratio;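 also: 0% = untreated cells and 100% end not stated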)
Outline: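 Quantitative HTS in a mouse Schwann cell line expressing dual click beetle luciferases: Pmp22 promoter (green) and control EF-alpha promoter (red). After 24h treatment, corrected green/red signal ratio gave %Activity relative to untreated cells.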

[16] = qHTS for differential inhibitors of proliferation of Plasmodium falciparum line GB4 (AID 1816); conditions: Potency: Plasmodium falciparum GB4 proliferation inhibition;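 also: parasite growth measured after 72 h incubation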; also: potency is read from the fitted curve at half-maximal effect;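 as to activity change, negative = inhibition: 0% = vehicle DMSO and -100% = reference inhibitor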
[17] = qHTS for differential inhibitors of proliferation of Plasmodium falciparum line W2 (AID 1883); conditions: Potency: Plasmodium falciparum W2 proliferation inhibition;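 also: parasites grown with compound for 72 h before lysis and staining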; also: potency is read from the fitted curve at half-maximal effect;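 as to activity change, negative = inhibition: 0% = vehicle wells and -100% = control inhibitor wells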
[18] = biological target: RecQ-like DNA helicase BLM (Homo sapiens) (UniProt P54132); experiment: qHTS Validation Assay for Inhibitors of Bloom's syndrome helicase (BLM) (AID 2364);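 also: plate controls were DMSO vehicle for no effect and enzyme-free control for full effect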
Sequence of RecQ-like DNA helicase BLM (Homo sapiens) (P54132 whole entry, looked up): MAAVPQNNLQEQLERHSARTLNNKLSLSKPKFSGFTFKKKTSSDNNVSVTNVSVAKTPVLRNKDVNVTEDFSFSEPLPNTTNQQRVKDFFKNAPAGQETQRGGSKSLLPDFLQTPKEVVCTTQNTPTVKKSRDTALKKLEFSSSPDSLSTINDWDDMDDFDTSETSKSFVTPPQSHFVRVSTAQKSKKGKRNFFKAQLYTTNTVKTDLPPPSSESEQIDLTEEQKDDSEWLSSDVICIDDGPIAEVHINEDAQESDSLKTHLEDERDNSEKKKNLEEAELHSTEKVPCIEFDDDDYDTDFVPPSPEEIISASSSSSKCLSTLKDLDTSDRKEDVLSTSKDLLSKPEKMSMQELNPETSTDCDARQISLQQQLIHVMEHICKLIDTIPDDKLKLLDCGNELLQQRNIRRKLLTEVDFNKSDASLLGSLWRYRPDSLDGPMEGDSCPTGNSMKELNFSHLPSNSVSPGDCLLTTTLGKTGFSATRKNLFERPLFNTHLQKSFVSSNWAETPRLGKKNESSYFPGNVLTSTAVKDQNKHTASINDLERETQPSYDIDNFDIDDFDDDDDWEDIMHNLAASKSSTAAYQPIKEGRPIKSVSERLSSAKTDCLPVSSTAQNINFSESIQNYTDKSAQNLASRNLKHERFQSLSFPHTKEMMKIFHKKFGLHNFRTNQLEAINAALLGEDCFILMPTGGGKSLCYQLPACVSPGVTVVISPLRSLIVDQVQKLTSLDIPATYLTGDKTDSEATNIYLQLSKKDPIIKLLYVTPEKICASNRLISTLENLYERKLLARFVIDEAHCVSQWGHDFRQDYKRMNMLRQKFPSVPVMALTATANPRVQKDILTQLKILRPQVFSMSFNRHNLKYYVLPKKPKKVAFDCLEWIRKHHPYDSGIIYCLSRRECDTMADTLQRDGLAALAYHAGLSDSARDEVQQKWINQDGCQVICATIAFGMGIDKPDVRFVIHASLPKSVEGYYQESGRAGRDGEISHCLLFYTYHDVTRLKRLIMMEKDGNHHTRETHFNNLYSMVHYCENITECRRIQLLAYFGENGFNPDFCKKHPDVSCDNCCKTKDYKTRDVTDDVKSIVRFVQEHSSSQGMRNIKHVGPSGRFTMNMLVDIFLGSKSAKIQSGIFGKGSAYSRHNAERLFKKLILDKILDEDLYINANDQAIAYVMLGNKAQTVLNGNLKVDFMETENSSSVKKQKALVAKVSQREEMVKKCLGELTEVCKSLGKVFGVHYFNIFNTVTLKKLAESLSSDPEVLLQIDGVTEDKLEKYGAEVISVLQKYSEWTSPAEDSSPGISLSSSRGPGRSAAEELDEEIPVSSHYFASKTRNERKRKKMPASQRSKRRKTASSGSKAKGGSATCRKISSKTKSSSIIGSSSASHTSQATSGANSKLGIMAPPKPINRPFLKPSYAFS
Outline: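 Forked 20-bp duplex substrate (200 nM, TAMRA/BHQ-2) plus 2 mM ATP added after 15 min compound preincubation with 50 nM enzyme, pH 8.0, poly(dI-dC) 2.5 ug/ml. Strand separation followed by fluorescence (525/598 nm) over 2 h, normalized to enzyme-free and DMSO controls.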

[19] = qHTS profiling for inhibitors of Plasmodium falciparum proliferation (AID 504749); also: potency is read from the fitted curve at half-maximal effect; nearly all actives have a fitted effect of over 60% in size; conditions: P. falciparum in erythrocytes, SYBR Green DNA, 72 h
Outline: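 Infected RBCs, 0.3% parasitemia/2.5% Hct final; cpd 72 h, 37 C, 5% CO2; lysis buffer with saponin/triton/SYBR Green I, o/n RT dark; FI 485/535; norm. to artemisinin (0.29 uM) and DMSO.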

[20] = qHTS Assay for Lipid Storage Modulators (AID 1519; calls by dose curve); conditions: Drosophila S3 cells, BODIPY lipid droplet/cell ratio, laser cytometry, cells loaded with oleic acid
Outline: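 Cells seeded at 5,000 per well were treated with compounds over a concentration series and loaded with oleic acid (400 uM, as added). Lipid droplet fluorescence (488 nm excitation, 500-530 nm channel) was read by laser-scanning cytometry and normalized to 20 uM Triacsin C.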

CCSC(N)=Nc1ccc(C(F)(F)F)cc1
active: Potency [2] 2.51 µM
inactive: activity change, negative = inhibition [1] -5.3% [at 38 µM] | activity change, negative = inhibition [3] 0.554% [at 38 µM] | activity, negative = inhibition [4] 13.4% [at 38 µM] | Potency [5] > 46 µM | Potency [6] > 46 µM | Potency [7] | outcome [8] | outcome [9] | outcome [10] | outcome [11] | outcome [12] | Potency [13] | Potency [14] | outcome [15]

COC(=O)c1c(-c2cc(OC)c(OC)c(OC)c2)c2ccc(OCc3ccccn3)cc2c(=O)n1-c1ccc(N)cc1
inactive: activity change, negative = inhibition [1] -16.9% [at 38 µM] | Potency [2] | activity change, negative = inhibition [3] 10.6% [at 38 µM] | activity, negative = inhibition [4] -8.64% [at 38 µM] | Potency [5] > 46 µM | Potency [6] > 46 µM | outcome [8] | outcome [9] | outcome [10] | outcome [11]
active: Potency [13] 0.891 µM | Potency [16] 2.82 µM | Potency [17] 2.24 µM | Potency [14] 2.82 µM

CCn1c(=O)c2[nH]c(-c3ccccc3)nc2n(CC)c1=O
active: Potency [2] 1 µM | Potency [7] 2 µM
inactive: activity change, negative = inhibition [1] -2.19% [at 38 µM] | activity change, negative = inhibition [3] 15.8% [at 38 µM] | activity, negative = inhibition [4] 6.25% [at 38 µM] | Potency [5] > 46 µM | Potency [6] > 46 µM | outcome [8] | outcome [9] | outcome [10] | outcome [11] | outcome [12] | Potency [16] | Potency [14] | Potency [18]

CC(O)[C@@H](O)[C@H]1CNc2nc(N)[nH]c(=O)c2N1 (some centres undefined)
inactive: Potency [13] | Potency [16] | Potency [17] | Potency [14]

OC[C@H]1O[C@@H](n2cnc3c(N[C@H]4CC5CCC4C5)ncnc32)[C@H](O)[C@@H]1O (some centres undefined)
inactive: outcome [12] | Potency [13] | Potency [16] | Potency [14]

NCCCCNS(=O)(=O)c1cccc2c(Cl)cccc12
inactive: activity change, negative = inhibition [1] -2.83% [at 38 µM] | activity change, negative = inhibition [3] -12.9% [at 38 µM] | activity, negative = inhibition [4] 3.48% [at 38 µM] | Potency [5] > 46 µM | Potency [6] > 46 µM | Potency [7] | outcome [8] | outcome [9] | outcome [10] | outcome [11] | outcome [12] | Potency [18]
active: Potency [2] 15.8 µM | Potency [13] 8.91 µM | Potency [16] 10 µM | Potency [17] 11.2 µM | Potency [14] 12.6 µM

Nc1ncnc2c1nc(Sc1ccc(Cl)cc1)n2[C@H]1O[C@@H]2COP(=O)(O)O[C@H]2[C@@H]1O
active: Potency [16] 7.94 µM | Potency [17] 10 µM | Potency [14] 10 µM
inactive: outcome [12]

Nc1nc2c(nc(Br)n2C2O[C@H]3COP(=O)(O)O[C@@H]3C2O)c(=O)[nH]1 (some centres undefined)
inactive: outcome [12]
active: Potency [17] 6.31 µM

Nc1ncnc2c1ncn2[C@@H]1O[C@H](CO)[C@H](O)[C@H]1O
inactive: outcome [12] | Potency [13] | Potency [16] | Potency [14] | outcome [15] | Potency [18]

C[C@H]1CC2[C@@H]3CCC4=CC(=O)C=C[C@]4(C)[C@@]3(Cl)[C@@H](O)C[C@]2(C)[C@@]1(O)C(=O)CO (some centres undefined)
inactive: outcome [12] | outcome [15]

CSc1nc(N)c2ncn([C@@H]3O[C@H](COP(=O)(O)OP(=O)(O)OP(=O)(O)O)[C@H](O)[C@H]3O)c2n1
inactive: outcome [12]
active: Potency [16] 12.6 µM | Potency [17] 12.6 µM

NC(=NCCC[C@H](N)C(=O)O)NO
inactive: activity change, negative = inhibition [1] -0.154% [at 38 µM] | Potency [2] | activity change, negative = inhibition [3] 10.4% [at 38 µM] | activity, negative = inhibition [4] -18.2% [at 38 µM] | Potency [5] > 46 µM | Potency [6] > 46 µM | Potency [7] | outcome [8] | outcome [9] | outcome [10] | outcome [11] | outcome [12] | Potency [13] | Potency [16] | Potency [17] | Potency [14] | outcome [15] | Potency [18]

CC(N)=NCCCC(N)C(=O)O (centres undefined)
inactive: outcome [12] | Potency [13] | Potency [16] | Potency [17] | Potency [14] | outcome [15] | Potency [18]

CN1C2CC(OC(=O)C(CO)c3ccccc3)CC1C1OC12 (centres undefined)
inactive: Potency [13] | Potency [14] | outcome [15]

CCCCC#Cc1nc(N)c2ncn([C@@H]3O[C@H](C(=O)NCC)[C@@H](O)[C@H]3O)c2n1
inactive: Potency [18]
active: Potency [13] 7.94 µM | Potency [17] 11.2 µM | Potency [14] 11.2 µM

CNCC[C@@H](Oc1ccc(C(F)(F)F)cc1)c1ccccc1
inactive: outcome [12]

CCCC(=O)NCCc1c2n(c3ccc(OC)cc13)Cc1ccccc1-2
inactive: activity change, negative = inhibition [1] -34.8% [at 38 µM] | activity change, negative = inhibition [3] -10.2% [at 38 µM] | Potency [5] > 46 µM | Potency [6] > 46 µM | Potency [7] | outcome [8] | outcome [9] | outcome [10] | outcome [11] | outcome [12] | outcome [15] | Potency [18]
active: Potency [2] 2.51 µM | Potency [13] 11.2 µM | Potency [17] 7.08 µM

CN1C[C@H](C(=O)N[C@]2(C)O[C@@]3(O)C4CCCN4C(=O)[C@H](Cc4ccccc4)N3C2=O)C[C@@H]2c3cccc4[nH]cc(c34)C[C@H]21 (some centres undefined)
active: Potency ([19]; parasite line A) 8.91 µM | Potency ([19]; parasite line B) 4.47 µM

NC[C@@H](O)c1ccc(O)c(O)c1
7.41%: max response ([20]; measured here: cell count channel max response)
inactive: activity change, negative = inhibition ([20]; at 57.5 µM (top of the series)) 7.77%
16.7%: max response ([20]; measured here: lipid channel max response)
